PubChem BioAssay (NCI)
About 83,000 compounds went through this panel and 20% of them were active in at least one assay; those are over-represented in the sample as a whole.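 Cell lines were cultured in 96-well plates, exposed to a single compound concentration, and assessed for percent growth 48 hours later.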 A number with no mark means an inactive call. The source made the active and inactive calls. The calls were made as follows: active = growth percent below 10; inactive = the rest.

Experiments:
Test in all cases: NCI-60 one-dose screen, 48 h (100 = growth as untreated, 0 = no growth, -100 = all killed)
Conditions in all cases: 10 µM
[1] = tested on: SR leukemia
[2] = tested on: RPMI-8226 leukemia
[3] = tested on: OVCAR-8 ovarian
[4] = tested on: OVCAR-5 ovarian
[5] = tested on: OVCAR-4 ovarian
[6] = tested on: SK-OV-3 ovarian
[7] = tested on: IGROV1 ovarian
[8] = tested on: OVCAR-3 ovarian
[9] = tested on: HS 578T breast
[10] = tested on: NCI/ADR-RES ovarian
[11] = tested on: T-47D breast
[12] = tested on: BT-549 breast
[13] = tested on: MDA-MB-435 melanoma
[14] = tested on: SW-620 colon
[15] = tested on: MCF7 breast
[16] = tested on: HCT-116 colon
[17] = tested on: HCC-2998 colon
[18] = tested on: KM12 colon

Row | Compound | growth [1] | growth [2] | growth [3] | growth [4] | growth [5] | growth [6] | growth [7] | growth [8] | growth [9] | growth [10] | growth [11] | growth [12] | growth [13] | growth [14] | growth [15] | growth [16] | growth [17] | growth [18]
1 | CCn1c(SCCc2ccccc2)nnc1-c1nn(-c2ccc(Cl)cc2Cl)c(-c2ccc(Cl)cc2)c1C | 37.6% | 54.1% | 84.5% | 81.7% | 75.6% | 79.1% | 94.1% | 69.1% | 98% | 72.6% | 42.2% | 93.4% | 83.2% | 83.3% | 58.7% | 39.1% | 110% | 69.5%
2 | CN1CCN(c2cc3c(cc2F)c(=O)c(C(=O)O)cn3-c2ccc(F)cc2)CC1 | 96.4% | 101% | 96.8% | 106% | 102% | 109% | 103% | 102% | 99.6% | 90.1% | 99.9% | 92.4% | 103% | 98% | 104% | 95.5% | 106% | 99%
3 | CCN(CC)c1ccc(/C=C2\SC(=O)C(Nc3nnc(-c4cccnc4SCc4ccccc4)o3)C2=O)cc1 (stereo unspecified) | 11.8% | 23.4% | 24.2% | 41.4% | 38.6% | 15.6% | 56.5% | -13.5% (active) | 26.6% | -9.88% (active) | 50.3% | 59.3% | -24.6% (active) | 22.7% | 14.3% | 5.84% (active) | 4.15% (active) | 10.3%
4 | COc1cc(/C=C/c2cc(/C=C/c3ccc(O)c(OC)c3)n(C(=O)Nc3ccc(C)cc3)n2)ccc1O | -14.7% (active) | -14.5% (active) | -2.98% (active) | 20.5% | 16.1% | -29.1% (active) | 4.76% (active) | -34.1% (active) | -16% (active) | 20.5% | 5.65% (active) | -23% (active) | -1.64% (active) | 8.12% (active) | 6.3% (active) | 1.6% (active) | 2.19% (active) | -1.13% (active)
5 | O=C(N/N=C/c1ccc([N+](=O)[O-])cc1)c1ccccc1Nc1cccc(C(F)(F)F)c1 | 104% | 90.4% | 95.8% | 98.6% | 98.2% | 103% | 67.3% | 103% | 7.5% (active) | 91.4% | 95.1% | 77.8% | 103% | 102% | 111% | 53.9% | 99.5% | 141%
6 | O=C(Cn1cc(CO)nn1)Nc1nc2ccccc2s1 | 100% | 107% | 99.4% | 101% | 108% | 104% | 97.8% | 101% | 109% | 101% | 110% | 106% | 99.7% | 106% | 97.9% | 97.2% | 109% | 107%
7 | C[C@]12CCC3c4ccc(O)cc4C[C@@H](CCCCCCCCCS(=O)CCCC(F)(F)C(F)(F)F)C3C1CC[C@@H]2O (stereo partly specified) | 44.6% | 62.5% | 77.7% | 84.5% | 66.2% | 103% | 92.3% | 88.4% | 81.4% | 70.4% | 41.2% | 86.1% | 88.8% | 97.1% | 15.9% | 71.4% | 87% | 80.4%
8 | N#Cc1c(N)nc(-c2cc(F)cc(C(F)(F)F)c2)nc1-c1ccccc1F | 23.6% | 70.9% | 35.8% | 61.1% | 5.1% (active) | 46.6% | 38.6% | 37.5% | 18.4% | 49.3% | 49% | 58.9% | 85.7% | 63.4% | 73.6% | 26.2% | 75.6% | 79.7%
9 | Cc1nn(-c2ccc(-c3ccc(OC(F)(F)F)cc3)cc2)c2nc(Cc3ccccc3)nc(N)c12 | 41.8% | 92.1% | 33% | 57.6% | 4.27% (active) | 56.9% | 47.3% | 46.5% | 55.5% | 40.5% | 49% | 99.4% | 83.5% | 54.4% | 73.8% | 36.3% | 77.2% | 79.6%
10 | NC1=CC(=O)C(=O)c2cccnc21 | 86% | 73.8% | 76% | 101% | 91.8% | 93.9% | 76.7% | 84% | 77.5% | 82.7% | 97.9% | 86% | -82.8% (active) | 73.8% | 52.5% | 86.6% | 83% | 76.7%
11 | Nc1cc(-c2ccncc2)c[nH]c1=O | 74.3% | 109% | 100% | 98.8% | 106% | 120% | 108% | 107% | 110% | 104% | 114% | 93.5% | 115% | 110% | 91% | 97.1% | 116% | 104%
12 | OCC1OC(n2cnc3c(NCc4ccco4)ncnc32)C(O)C1O (stereo unspecified) | 5.19% (active) | 50.8% | 0.871% (active) | 28.8% | 23% | -2.77% (active) | -3.86% (active) | -41.7% (active) | 11.5% | 12.7% | 8.92% (active) | -23% (active) | 17.2% | 18.8% | -13.1% (active) | 1.81% (active) | 23.7% | 62.8%
13 | C[C@H]1[C@H](OC(=O)CCC(=O)O)O[C@@H]2O[C@]3(C)CC[C@H]4[C@H](C)CC[C@@H]1[C@@]24OO3 | -2.25% (active) | 25.8% | 23.4% | 44.3% | 37.6% | 92.9% | 54.5% | 30.8% | 47.2% | 23.6% | 31.3% | 37.9% | 9.74% (active) | 30.6% | 28.4% | 14.1% | 48.1% | 27.1%
14 | CS(=O)(=O)c1nccc(-c2c(-c3cccc(OCc4ccc(F)cc4)c3)nc3sccn23)n1 | 38.6% | 71.7% | 86.3% | 102% | 65.1% | 60.7% | 49.7% | 88.3% | 73.4% | 89.4% | 71.6% | 41.7% | 81.3% | 48.4% | 69.5% | 46.4% | -16.3% (active) | 38.9%
15 | COc1cc(C(=O)n2nc(-c3cc(OC)c(OC)c(OC)c3)nc2N)cc(OC)c1OC | 73.5% | 92.4% | 102% | 97% | 94.5% | 87.5% | 105% | 101% | 103% | 99.2% | 77.1% | 100% | 95.8% | 99.9% | 88.3% | 91.1% | 94.9% | 102%
16 | CS(=O)(=O)c1nccc(-c2c(-c3cccc(O)c3)nc3sccn23)n1 | 72.4% | 91.5% | 94.9% | 99.3% | 78.2% | 95.6% | 117% | 97% | 93% | 101% | 99% | 113% | 84.6% | 106% | 86.3% | 91% | 114% | 96.6%
17 | O=S(=O)(O)c1cccc(Nc2ccc3ccccc3c2)c1 | 92% | 95.5% | 92.4% | 106% | 99% | 87.9% | 84.4% | 97.5% | 96.6% | 97.4% | 89.9% | 98.4% | 106% | 93.2% | 99.5% | 90.5% | 104% | 90.6%
